Results: PubChem BioAssay (NCATS)
Active and inactive are the calls of the source. Calls come from the whole dose curve.

assay: Cell Proliferation Assay Versus the ED40515 IL2 Independent ATL cell lines (AID 1053194); conditions: ED40515 IL2-independent ATL cells
Excerpt: Adult T-cell leukemia (ATL) develops in individuals infected with human T-cell lymphotropic virus-1 (HTLV-1). Clinically, ATL is subclassified into four subtypes: smoldering, chronic, lymphomatous, and acute. Two autocrine loops (IL-2/IL-2Ralpha and IL-15/IL-15Ralpha) and one paracrine stimulation loop that involves IL-9 expression by ATL cells and IL-9Ralpha expression on monocytes are required to maintain viability and proliferation in the smoldering and chronic forms of the disease. These assays examined the differential response profiles for the MIPE library of approved and investigational drugs versus an IL2 dependent and independent matched ATL cell line, with the current submission examining the differential response profiles for drugs on an IL2 independent matched ATL cell line
Plate log growing ED40515 -IL2 cells: 1000cells/ well in 5uL phenol red free RPMI +5% FBS +1x p/s, Glutamine using 1536 well white griener tissue culture plates and multidrop cassette acoustic dispensing Columns 1 and 3 DMSO Columns 2 and 4, 9.2 uM Bortezomib Incubate 48 hours for celltiter glo 37C with 5%CO2 and 95% humidity with low evaporation lids Dispense 3 uL per well of cell titer glo with multidrop Incubate for 15 minutes at RT Read on VL/2 using Luminesence Wheel (Filter A)

SMILES | Potency
O=C1CCCC2=C1C(c1[nH]ncc1Cl)N=C(Nc1nc3ccccc3o1)N2 (stereo not given) | 16.6 µM (active)
Oc1cccc(-c2nc(N3CCOCC3)c3oc4ncccc4c3n2)c1 | 1.32 µM (active)
C#Cc1cccc(Nc2ncnc3cc(OCCOC)c(OCCOC)cc23)c1 | 11.8 µM (active)
O=C(O)c1ccc(-c2c[nH]c3ccc(-c4ccccc4)cc23)cc1C1CCCC1 | 2.35 µM (active)
COc1ccc(-c2ccc3c(N4CCOC[C@H]4C)nc(N4CCOC[C@H]4C)nc3n2)cc1CO | 0.0083 µM (active)
Cc1csc(NC(=O)c2sc3nc4c(c(C(F)(F)F)c3c2N)CCC4)n1 | 26.4 µM (active)
OC[C@H](Cc1ccccc1)Nc1nc(Oc2ccc3c(c2)CCC3)nc2c1ncn2Cc1ccc(-c2ccccc2)cc1 | 4.69 µM (active)
C/C(=C\C(=O)Nc1ccccc1C(=O)O)c1ccc2ccccc2c1 | 8.33 µM (active)
Cc1ccnc(NS(=O)(=O)c2ccc(NC(=O)Nc3ccc(S(=O)(=O)Nc4nccc(C)n4)cc3)cc2)n1 | 6.62 µM (active)
CCn1c(-c2nonc2N)nc2c(C#CC(C)(C)O)ncc(OC[C@H]3CCCNC3)c21 | 33.2 µM (active)
CCc1cc(Nc2nccc(-c3c(-c4ccc(OC)c(C(=O)Nc5c(F)cccc5F)c4)nc4ccccn34)n2)c(OC)cc1N1CCC(N2CCN(S(C)(=O)=O)CC2)CC1 | 4.69 µM (active)
Cc1oncc1C(=O)Nc1ccc(C(F)(F)F)cc1 | 14.8 µM (active)
Cc1cnc(Nc2ccc(OCCN3CCCC3)cc2)nc1Nc1cccc(S(=O)(=O)NC(C)(C)C)c1 | 33.2 µM (active)
CCOc1ccn(-c2ccc(F)cc2)c(=O)c1C(=O)Nc1ccc(Oc2ccnc(N)c2Cl)c(F)c1 | 23.5 µM (active)
CCCS(=O)(=O)Nc1ccc(F)c(C(=O)c2c[nH]c3ncc(Cl)cc23)c1F | 13.2 µM (active)
O=C(c1cc(Cc2n[nH]c(=O)c3ccccc23)ccc1F)N1CCN(C(=O)C2CC2)CC1 | 16.6 µM (active)
CCCCCCCc1ccc(CCc2cccc(O)c2C(=O)O)cc1 | 16.6 µM (active)
Cn1c(=O)c(F)c(Nc2ccc(I)cc2F)c2c(=O)n(C[C@@H](O)CO)cnc21 | 26.4 µM (active)
Cc1cc([C@@H](C)Nc2ccccc2C(=O)O)c2nc(N3CCOCC3)cc(=O)n2c1 | 20.9 µM (active)
CCOc1cc(C(=O)Nc2ccc(Cl)c(-c3nc4ccccc4[nH]3)c2)cc(OCC)c1OCC | 18.7 µM (active)

SMILES | Potency
Cc1ccc(-n2nc(C(C)(C)C)cc2NC(=O)Nc2ccc(OCCN3CCOCC3)c3ccccc23)cc1 | 26.4 µM (active)
O=C(Nc1nc2ccccc2n1CCN1CCOCC1)c1cccc([N+](=O)[O-])c1 | 18.7 µM (active)
CN(C)C(=O)c1ccc(S(=O)(=O)c2ccc(NC(=O)[C@@](C)(O)C(F)(F)F)c(Cl)c2)cc1 | 9.35 µM (active)
COc1ccc(CCN2CCN(CCCc3ccccc3)CC2)cc1OC | 7.43 µM (active)
COc1ccccc1-c1cccc(-c2c(O)c3cc(C#N)c(Cl)cc3[nH]c2=O)c1 | 16.6 µM (active)
O=c1ncn2nc(Sc3ccc(F)cc3F)ccc2c1-c1c(Cl)cccc1Cl | 26.4 µM (active)
CO[C@@H]1[C@H](N(C)C(=O)c2ccccc2)C[C@H]2O[C@]1(C)n1c3ccccc3c3c4c(c5c6ccccc6n2c5c31)C(=O)NC4 | 0.743 µM (active)
CCOc1cc(N2CCC(O)CC2)ccc1Nc1ncc2c(n1)N(C)c1ccccc1C(=O)N2C | 5.26 µM (active)
C[C@]1(c2nc3c(C(N)=O)cccc3[nH]2)CCCN1 | 16.6 µM (active)
O=S(=O)(N=Cc1c(O)ccc2ccccc12)c1cccs1 | 26.4 µM (active)
CC(C)C[C@H](NC(=O)[C@@H](O)[C@H](N)Cc1ccccc1)C(=O)O | 6.62 µM (active)
COCCNCCCn1c(C(=O)CF)c(-c2ccc(C)cc2)c2c(N)ncnc21 | 9.35 µM (active)
Cc1ccc(NC(=O)c2cccc(C(C)(C)C#N)c2)cc1Nc1ccc2ncn(C)c(=O)c2c1 | 26.4 µM (active)
CS(=O)(=O)c1cccc(CNc2nc(Nc3ccc4c(c3)CCC(=O)N4)ncc2C(F)(F)F)c1 | 4.69 µM (active)
CCC(C)n1ncn(-c2ccc(N3CCN(c4ccc(OC[C@H]5CO[C@](Cn6cncn6)(c6ccc(Cl)cc6Cl)O5)cc4)CC3)cc2)c1=O (stereo not given in full) | 10.5 µM (active)
COc1ccc(C2=N[C@H](c3ccc(Cl)cc3)[C@H](c3ccc(Cl)cc3)N2C(=O)N2CCNC(=O)C2)c(OC(C)C)c1 | 33.2 µM (active)
COc1ccccc1[C@H](c1cccc2ccccc12)[C@@](C)(C#N)C(=O)N1CCC(c2cccc(C(F)(F)F)c2)CC1 | 7.43 µM (active)
CC1(C)Cc2c(-c3ccccc3)c(-c3ccc(Cl)cc3)c(CC(=O)O)n2C1 | 11.8 µM (active)
COc1ccc2c3n(c(=NC(=O)c4cccnc4)nc2c1OC)CCN3 | 23.5 µM (active)
CNC(=O)c1ccccc1Sc1ccc2c(/C=C/c3ccccn3)n[nH]c2c1 | 16.6 µM (active)
